According to PubChem BioAssay (NCI):
Compounds without any hit were thinned out: in the full panel of roughly 83,000, 20% have a hit.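 Plates (96-well) were seeded with cells, treated with compound at one concentration, and incubated for 48 hours before percent growth was determined.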 The source made the active and inactive calls.

Each compound was assayed on UO-31 renal (assay: NCI-60 one-dose screen, 48 h (100 = growth as untreated, 0 = no growth, -100 = all killed)). Settings: 10 µM unless noted.
Experimental: Growth inhibition of the UO-31 human tumor cell line is measured as a screen for anti-cancer activity. Cells are grown in 96 well plates and exposed to the test compound for 48 hours. Compounds are tested at a single concentration, which is 10^-5 M for most compounds. The reported endpoint is percent growth (GI% or GIPRCNT), where numbers from 0 - 100% represent growth inhibition, and numbers from -100% - 0 represent cell death. For example, a value of 40 represents 60% growth inhibition. A value of 0 means no net growth occurred over the course of the experiment. A value of -40 indicates 40% of cells at the beginning of the experiment died by the end of the experiment. A value of -100 means all cells are dead at the end of the experiment.
NCI-60 Human Tumor Cell Lines Screen was performed using the standard one-dose NCI protocol, which is described in more detail at https://dtp.cancer.gov/discovery_development/nci-60/default.htm.
Compounds with GIPRCNT values below 10 were considered active. Activity score was based on GIPRCNT using the following formula: […]
Score is 0 for GIPRCNT values of 100 or above, 50 for GIPRCNT values of 0, and 100 for GIPRCNT values of -100.

Compound	growth
COc1ccc2nc(-c3cc(-c4cc(OC)c(OC)c(OC)c4)n[nH]3)[nH]c2c1	-1.85% (active)
COCCNC1=C(Cl)C(=O)c2ccccc2C1=O	115% (inactive)
c1ccc(-c2nc(Nc3ccc(-c4nc5ccccc5[nH]4)cc3)nc(N3CCOCC3)n2)cc1	-60.6% (active)
C=C(C)[C@@H]1CC[C@]2(C(=O)OC)CC[C@]3(C)[C@H](CC[C@@H]4[C@@](C)(CC/C(N)=N/O)[C@H](C(=C)C)CC[C@]43C)[C@@H]12	93% (inactive)
COc1cccc(-c2nn(-c3ccccc3)cc2-c2ccnc(NCCCNS(=O)(=O)c3cccc(F)c3)c2)c1	9.64% (active)
COC(=O)[C@]12CC[C@@H](C)[C@H](C)[C@@H]1C1=CC[C@@H]3[C@@]4(C)C[C@@H](O)OC[C@](C)(C=O)C4C(=O)C[C@@]3(C)[C@]1(C)CC2 (stereo not given in full)	7.68% (active)
COc1ccc(/C=C/C(=O)c2ccc([N+](=O)[O-])cc2)cc1	89.9% (inactive)
O=C(O)/C(=C/c1ccc(O)cc1)c1ccccc1	68.9% (inactive)
CCc1cccc(CC)c1NC(=O)c1sc2nc3c(cc2c1N)CCCC3	57.7% (inactive)
CN1CCN(CC#CCn2c3c(c4ccccc42)C[C@]2(C)[C@H]4CC[C@@H]5[C@H]6[C@H]7OC(=O)[C@@]6(CCC7(C)C)CC[C@@]5(C)[C@]4(C)CC[C@H]2C3(C)C)CC1	67.2% (inactive)
C#CCN=C[C@]12CC[C@@H](C(=C)C)[C@@H]1[C@H]1CC[C@@H]3[C@@]4(C)CCC(=O)C(C)(C)[C@@H]4CC[C@@]3(C)[C@]1(C)CC2	-78.2% (active)
NCCn1cc(-c2nc(-c3c[nH]c4ncccc34)cs2)c2cc(Br)ccc21	62.2% (inactive)
Cc1ccc(-c2nc3ccc(Cl)cc3c(=O)n2N2C(=O)CSC2c2ccccc2Cl)cc1 (stereo not given)	67.2% (inactive)
O=P(O)(c1ccccc1)c1ccccc1I	83.4% (inactive)
Clc1ccc2[nH]cc(-c3nc(-c4c[nH]c5ncccc45)cs3)c2c1	22.2% (inactive)
c1ccc2[nH]c(-c3ccc(Nc4nc(N5CCCCC5)nc(N5CCOCC5)n4)cc3)nc2c1	-37.8% (active)
CC(=O)O[C@H]1CC[C@]2(C)[C@H]3C(=O)C=C4[C@@H]5C[C@](C)(C(=O)N6CCCNCC6)CC[C@]5(C)CC[C@@]4(C)[C@]3(C)CC[C@H]2C1(C)C	-85.5% (active)
Cn1nc(-c2ccccc2)c2c(-c3ccccc3)onc2c1=O	39.6% (inactive)
COc1cccc(-c2nn(-c3ccccc3)cc2-c2ccnc(NCCNS(=O)(=O)c3ccc(Cl)cc3)c2)c1	15.8% (inactive)
Cn1c(=O)c2c(ncn2CC(=O)Nc2ccc(S(N)(=O)=O)cc2)n(C)c1=O	88.8% (inactive)

Compound	growth
COc1ccc(-c2c(-c3nc4ccc(N5CCOCC5)cc4[nH]3)[nH]c(C)c2C(C)=O)cc1	13.8% (inactive)
C=COCCCCCCCCCCCCCCCCCC	124% (inactive)
c1ccc2c(-c3nc(-c4c[nH]c5ncccc45)cs3)c[nH]c2c1	52.5% (inactive)
Cn1c(=O)c2c(nc(N3CCCC3)n2C)n(C)c1=O	93.8% (inactive)
C(=C\c1c[nH]c2ccccc12)/c1ccc2ccccc2n1	23.6% (inactive)
COc1ccc2c(c1)c(-c1nc(-c3c[nH]c4ncccc34)cs1)cn2CCCN1CCCCC1	36.5% (inactive)
COc1cccc(-c2nn(-c3ccccc3)cc2-c2ccnc(NCCCN)c2)c1	51.6% (inactive)
CN(C)c1ccc(N)c2ccccc12	52.7% (inactive)
CC(C)C[C@@H](NC(=O)[C@@H](Cc1ccccc1)NC(=O)c1cnccn1)B1O[C@H]2[C@H](O)[C@@H](C(=O)NCCCC[C@@H]3NC(=O)[C@@H](Cc4ccccc4)NC(=O)[C@H](CC(=O)O)NC(=O)CNC(=O)[C@H](CCCN=C(N)N)NC3=O)O[C@@H](CN)[C@H]2O1	-16.4% (active)
Cc1nn(-c2ccc(Br)cc2)c2nc3[nH]c(=O)[nH]c(=O)c3nc12	94.2% (inactive)
COc1cc(-c2nc(-c3ccccc3)c(-c3ccccc3)[nH]2)cc(OC)c1O	5.85% (active)
CC(C)=CCC/C(C)=C/CC/C(C)=C/CC/C(C)=C/CSC[C@H](NC(=O)CCCCCN1CCN(C)CC1)C(=O)NC1CCCCC1	67.3% (inactive)
Cn1cc(-c2nc(-c3c[nH]c4ncccc34)cs2)c2ccccc21	62.4% (inactive)
COc1cccc2c1C(=O)c1c(O)c3c(c(O)c1C2=O)C[C@@](O)(C(=O)CO)C[C@@H]3OC1C[C@H](N)[C@H](O)[C@H](C)O1 (stereo not given in full)	-40.7% (active)
O=C(/C=C\c1ccc2c(c1)OCO2)/C=C/c1ccc2c(c1)OCO2	76.3% (inactive)
Nc1ccc(Cl)cn1	86.7% (inactive)
Cn1cc(-c2nc(-c3cn(C)c4ncccc34)cs2)c2cc(F)ccc21	51.1% (inactive)
COC(=O)[C@]12CC[C@@H](C)[C@H](C)[C@@H]1C1=CC[C@@H]3[C@@]4(C)C[C@@H](OC(C)=O)[C@H](OC(C)=O)[C@@](C)(COC(C)=O)[C@@H]4[C@H](O)C[C@@]3(C)[C@]1(C)CC2	10.9% (inactive)
NS(=O)(=O)c1ccc(CCNC(=O)/C=C/c2ccc(Cl)cc2)cc1	83.7% (inactive)
O=S(=O)(NCCNc1cc(-c2cn(-c3ccccc3)nc2-c2cccc(O)c2)ccn1)c1ccc(C(F)(F)F)cc1	-39.8% (active)
